ZTA DNA inh – blocks Epstein-Barr virus ZTA, an EBNA-1 counter-screen; P03206; ZTA-DNA binding, fluorescence polarization; inhibition, % at 11 µM; 320,000 compounds, 0.15% hits; AID 2234; in the data active means inhibition above about 33%
LYPLA1 inh – LYPLA1 (human) inhibition in PME1 counter-screen; O75608; recombinant LYPLA1, FP-Rh probe fluorescence polarization; inhibition, % at 5.9 µM; 320,000 compounds, 0.16% hits; AID 2174;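 active means inhibition above the mean of all tested compounds plus 3 SD, set per campaign, cut at about 14% in these data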;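 further: inhibitors block serine hydrolase probe labeling of LYPLA1 so polarization falls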
Target sequence (O75608 whole entry, looked up): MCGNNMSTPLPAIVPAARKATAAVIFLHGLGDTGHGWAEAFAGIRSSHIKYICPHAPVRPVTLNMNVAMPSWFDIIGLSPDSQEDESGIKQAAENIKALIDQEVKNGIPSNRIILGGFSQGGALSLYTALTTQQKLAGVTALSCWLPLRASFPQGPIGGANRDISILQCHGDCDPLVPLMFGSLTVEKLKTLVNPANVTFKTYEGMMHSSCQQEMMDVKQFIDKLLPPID
LYPLA2 inh – LYPLA2 (human) inhibition in PME1 counter-screen. inhibition, % at 5.9 µM. O95372. 320,000 compounds, 0.38% hits. recombinant LYPLA2, FP-Rh probe fluorescence polarization. AID 2177;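 active means inhibition above the screen-wide mean plus 3 SD, limit set per campaign, cut at about 26% in these data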
Target sequence (O95372 whole entry, looked up): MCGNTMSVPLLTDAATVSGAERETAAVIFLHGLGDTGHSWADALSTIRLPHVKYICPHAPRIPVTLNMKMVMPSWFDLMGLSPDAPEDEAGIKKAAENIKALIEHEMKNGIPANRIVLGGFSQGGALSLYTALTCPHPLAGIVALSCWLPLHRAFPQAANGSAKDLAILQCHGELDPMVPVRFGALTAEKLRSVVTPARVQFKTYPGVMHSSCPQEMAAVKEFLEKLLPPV
GSTO1 inh – blocks human GSTO1 in RBBP9 counter-screen. recombinant GSTO1, activity-based probe fluorescence polarization. inhibition, % at 5.96 µM. 300,000 compounds, 1.1% hits. AID 1974;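 active means inhibition above the campaign mean inhibition plus 3 SD, cut at about 35% in these data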
EBNA-1 inhibitor – blocks EBNA-1 binding to DNA | EBNA-1 DNA binding, fluorescence polarization | 300,000 compounds, 0.34% hits | inhibition, % at 14.8 µM | AID 1950; in the data active means inhibition above about 28%
PAD4 FP inh – blocks human protein arginine deiminase 4 | inhibition, % at 6.36 µM | Q9UM07 | recombinant PAD4, RCA probe fluorescence polarization | AID 485272 | 330,000 compounds, 0.41% hits;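 active means percent inhibition above a cutoff equal to the mean of all tested compounds plus 3 SD, cut at about 15% in these data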
EBNA-1 inh conf – EBNA-1 (EBV) inhibition, confirmation | shares compounds with EBNA-1 inhibitor | Recombinant EBNA-1 DBD, Cy5-DNA fluorescence polarization | inhibition, % at 14.8 µM | 830 compounds, 35% hits | AID 2292;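 active means mean inhibition across replicates above a set limit taken from the earlier primary screen, cut at about 28% in these data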
ZTA counter trip – blocks Epstein-Barr virus ZTA in triplicate, EBNA-1 counter-screen | shares compounds with EBNA-1 inhibitor | Zta-ZRE DNA binding, Cy5 fluorescence polarization | AID 2328 | inhibition, % at 11.1 µM | 830 tested, under 10 active;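 active means mean inhibition over triplicates above a set limit taken from the primary EBNA-1 screen, cut at about 37% in these data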;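 further: purified full length Zta protein with Cy5 labeled ZRE DNA probe; inhibitors lower polarization by freeing the labeled DNA probe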
GSTO1 confirm – confirmation of human GSTO1 inhibitors; shares compounds with GSTO1 inh; recombinant GSTO1, probe fluorescence polarization; inhibition, % at 5.96 µM; 2,400 compounds, 54% hits; AID 2176;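 active means inhibition above the primary screen's cutoff, its mean inhibition plus 3 SD, cut at about 35% in these data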;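 further: loss of polarization as inhibitors block binding of rhodamine sulfonate ester activity probe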
Hits are given with their value; n = inactive; x = no result shown. Only some compounds are listed: those with a hit (about 1.7% of all), similar ones and a draw of the others.

SMILES	ZTA DNA inh	LYPLA1 inh	LYPLA2 inh	GSTO1 inh	EBNA-1 inhibitor	PAD4 FP inh	others
O=C1NC(=O)N(Cc2ccccc2)C(=O)/C1=C\N1CCCc2ccccc21	n	n	n	38	n	n
CCc1ccc(NC(=O)C(C)OC(=O)c2c(C)nn(Cc3ccccc3)c2Cl)cc1 (stereo not given)	n	n	n	n	n	n
Cc1ccc(-n2c(O)c(C=NCc3ccco3)c(=O)[nH]c2=S)cc1C	n	n	n	n	n	n
CC1=NN(c2ccccc2)C(=O)C1/C=C1/C(=O)NC(=O)N(c2cc(C)cc(C)c2)C1=O (stereo not given)	n	n	n	n	n	16
NCC(O)c1cc(O)c(O)cc1F (stereo not given)	n	n	n	50	n	n	GSTO1 confirm=n
CN1CCN(CC(=O)Nc2ccc([N+](=O)[O-])cc2C(=O)c2ccccc2)CC1	n	n	n	n	n	n
CCCCn1c(N)c(C(=O)NCCN2CCOCC2)c2nc3ccccc3nc21	n	n	n	n	n	n
CCC(C)N1C(=O)/C(=C/c2ccc3c(c2)CCN3CCCCl)C(=O)NC1=S (stereo not given)	n	n	n	37	n	n
CCCCn1c(NC(=O)c2ccc(Br)o2)c(C(=O)OCC)c2nc3ccccc3nc21	n	81	89	90	n	72
CC(C)CCNC(=O)c1c(N)n(CC2CCCO2)c2nc3ccccc3nc12 (stereo not given)	n	n	n	54	n	n	GSTO1 confirm=57
O=C1NC(=O)N(c2ccccc2)C(=O)/C1=C\c1ccc([N+](=O)[O-])o1	42	n	n	n	n	n
Cc1ccc(OP(=O)(NC(C)c2ccccc2)Oc2ccc(C)cc2)cc1 (stereo not given)	n	n	n	n	n	n
CCC(C)NC(=O)c1c(N)n(CCCOC)c2nc3ccccc3nc12 (stereo not given)	n	n	n	61	n	n
Cc1nn(Cc2ccccc2)c(Cl)c1C(=O)OCC(=O)Nc1cccc2ccccc12	n	n	n	n	61	n	EBNA-1 inh conf=n;ZTA counter trip=n
Cc1cccc(N=Cc2c(O)n(-c3ccccc3C)c(=O)[nH]c2=O)c1	n	n	n	n	n	n
Cc1c(N=Nc2c(O)n(C)c(=O)n(C)c2=O)c(=O)n(-c2ccccc2)n1C	n	n	n	39	n	n
O=P1(Oc2ccccc2)C[C@@H](O)[C@@H](O)[C@H](COCc2ccccc2)O1 (stereo not given in full)	n	n	n	73	n	n	GSTO1 confirm=n
Cc1ccc(CN2C(=O)NC(=O)C3(Cc4c(nc5ccccn5c4=O)N4CCCCCC43)C2=O)cc1 (stereo not given)	n	n	n	36	n	n
O=C1NC(=O)N(CCC2=CCCCC2)C(=O)/C1=C/c1ccc(O)cc1	n	n	n	35	n	n
Cc1cc(C)cc(N2C(=O)NC(=O)/C(=C\c3cc(C)n(C)c3C)C2=O)c1	n	n	n	n	n	n
CCOC(=O)C1(CCOc2ccccc2)CCN(Cc2ccc(C)s2)CC1	n	n	n	n	n	n
Cc1nn(Cc2ccccc2)c(Cl)c1C(=O)OC(C)C(=O)Nc1ccc(F)cc1Cl (stereo not given)	n	n	n	n	122	n	EBNA-1 inh conf=129;ZTA counter trip=n
O=C1NC(=O)N(CCC2=CCCCC2)C(=O)/C1=C/c1cccs1	n	n	n	n	n	n
Cc1ccccc1-n1c(O)c(C=Nc2ccc(N(C)C)cc2)c(=O)[nH]c1=O	172	n	n	45	43	n	GSTO1 confirm=n
CN(C)[C@@H]1C(=O)C(C(N)=O)=C(O)[C@@]2(O)C(=O)C3=C(O)c4c(O)cccc4[C@@](C)(O)[C@H]3C[C@@H]12	n	n	n	66	n	n
SMILES	ZTA DNA inh	LYPLA1 inh	LYPLA2 inh	GSTO1 inh	EBNA-1 inhibitor	PAD4 FP inh	others
Cc1c(Br)c(=O)oc2cc(OCC(=O)N3C[C@H]4C[C@@H](C3)c3cccc(=O)n3C4)ccc12	n	n	n	n	n	n
Cc1nc2ccccc2c(=O)n1-c1cc([N+](=O)[O-])cc([N+](=O)[O-])c1	n	n	n	n	n	n
CCOP(=O)(OCC)C1(C(=O)O)CCCC1	n	n	n	n	n	n
CN1CCc2nc(N)c(C#N)c(-c3ccccc3)c2C1	n	n	n	36	n	n
C/C=C/CC#N	n	n	n	x	x	n
Cc1ccc(OP(=O)(NCc2ccccc2)Oc2ccc(C)cc2)cc1	n	n	n	n	n	n
Cc1ccc2c(c1Cl)NC(C(=O)O)C1CC(Sc3ccccc3[N+](=O)[O-])C(Cl)C21 (stereo not given)	n	n	n	36	n	n
O=C1NC(=O)N(c2ccccc2)C(=O)/C1=C\c1ccc([N+](=O)[O-])s1	n	n	n	n	n	n
OCC[n+]1c2ccccc2nc2ccc(N3CCOCC3)cc21	115	n	n	n	84	n
CCOc1ccc(N=Cc2c(O)n(CCc3ccc(OC)c(OC)c3)c(=O)[nH]c2=O)cc1	n	n	n	n	n	n
COC1=CC(=O)[C@]2(C=C1OC)OC[C@@H]1Oc3c(ccc4c3C=CC(C)(C)O4)C(=O)[C@@H]12	x	x	x	x	x	n
COc1ccc(OC)c(N2C(=O)NC(=O)/C(=C\c3ccc([N+](=O)[O-])s3)C2=O)c1	n	n	n	40	n	n	GSTO1 confirm=n
CC(C)=CCOc1c2occc2cc2ccc(=O)oc12	n	n	n	n	n	n
COC(=O)C1=C(c2ccc(F)cc2F)C[C@@H]2CC[C@H]1N2C(=O)N1CCCCC1	n	n	n	x	x	n
COc1ccc2c(c1)c(C(=O)C(C)N1CCCCC1)c(C)n2C (stereo not given)	n	n	n	n	n	n
CC1=NN(c2ccccc2)C(=O)C1/C=C1\C(=O)NC(=O)N(c2ccc(C)c(C)c2)C1=O (stereo not given)	n	n	n	n	n	n
CCC(C)NC(=O)c1c(N)n(Cc2ccc3c(c2)OCO3)c2nc3ccccc3nc12 (stereo not given)	n	n	n	53	n	n	GSTO1 confirm=n
CCC(C)NC(=O)c1c(N)n(CC2CCCO2)c2nc3ccccc3nc12 (stereo not given)	n	n	n	38	n	n	GSTO1 confirm=58
CCC(Oc1cc(Cl)ccc1Cl)C(=O)N1CCC2(CC1)OCCO2 (stereo not given)	n	n	n	n	n	n
